This passage reports composite z-score and z-score results from PubChem BioAssay.

Assay [1] concerns XIP peptide (Xip251-270) binding. The assay is described as follows: XIP fragment 251-270 binding compounds – biochemical, small-molecule microarray, fluorescence 635/667 nm, 0.1 µg/mL protein, primary screen (AID 1182). Particulars: fluorescent protein binding, 635 nm, higher = more signal, called active from +8 up or from −8 down.
Assay [2] concerns XIP peptide (Xip251-270). The experiment in a line: compounds binding XIP fragment 251-270 – biochemical, small-molecule microarray, fluorescence 635/667 nm, 0.5 µg/mL protein, primary screen (AID 1183). Particulars: fluorescence 635 nm, higher = more signal.
Assay [3] is described as follows: blood-stage malaria parasite viability loss – strain 3D7, DAPI fluorescence, 100 nL, primary screen (AID 1184).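 Also: parasites grown inside human red blood cells in medium with human serum.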 The following applies: P. falciparum 3D7 growth, 3 d, higher = more signal.
Assay [4] concerns the target Homeobox protein Hox-A13 (Mus musculus) (UniProt Q62424). The experiment in a line: disruptors of Hoxa13 oligonucleotide interaction – biochemical, fluorescence polarization, labeled oligonucleotide, primary screen (AID 1185). The following applies: Hoxa13:DNA binding, 15 min, higher = more signal, called active from +8 up or from −8 down.
Assay [5] can be described thus: blockers of DNA damage checkpoint Chk1 activation – imaging, HeLa, hydroxyurea, phospho-Chk1 antibody, percent positive cells, primary screen (AID 1186). The following applies: hydroxyurea-induced phospho-Chk1 immunofluorescence imaging, higher = more signal.
Assay [6] can be described thus: blockers of DNA damage checkpoint Chk1 activation – imaging, HeLa, hydroxyurea, phospho-Chk1 nuclear intensity, primary screen (AID 1187). The following applies: hydroxyurea-induced phospho-Chk1 immunofluorescence imaging, higher = more signal.

Activity calls are given as the source filed them. Unless noted, no rule for the calls is given here.

Homeobox protein Hox-A13 (Mus musculus), sequence (Q62424 whole entry, looked up): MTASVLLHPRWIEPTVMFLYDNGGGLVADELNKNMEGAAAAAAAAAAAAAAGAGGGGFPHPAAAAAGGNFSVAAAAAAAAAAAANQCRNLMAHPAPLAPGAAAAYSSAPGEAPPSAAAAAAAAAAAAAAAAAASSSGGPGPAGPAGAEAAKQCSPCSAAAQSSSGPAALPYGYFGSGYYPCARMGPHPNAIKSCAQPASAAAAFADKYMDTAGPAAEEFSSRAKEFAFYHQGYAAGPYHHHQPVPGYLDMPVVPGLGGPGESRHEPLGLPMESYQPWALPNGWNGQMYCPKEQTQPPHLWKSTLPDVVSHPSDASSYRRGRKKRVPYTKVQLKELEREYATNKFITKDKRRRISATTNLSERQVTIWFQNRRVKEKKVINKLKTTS

For the compound `CN(C)CCCNC(=O)[C@@]1(C)c2ccccc2C(=O)N(Cc2cc(F)cc(C(F)(F)F)c2)[C@H]1c1ccc(CO)cc1`, the results for the composite z-score in assay [1] and in assay [2] were -0.55 (inactive) and -0.114, respectively. In addition, the z-score in assay [3] is -0.809; in assay [4] it was -2.15 (inactive); in assay [5] it was 0.0595 (inactive); in assay [6] it was 0.121 (inactive).

Take `COc1ccc([Si](C)(C)[C@H]2[C@H](CC(=O)N3CCC[C@H]3CO)O[C@@]3(C(=O)N(Cc4cccc(N5C(=O)c6cccc7cccc5c67)c4)c4ccccc43)[C@@H]2C)cc1`: the values for the composite z-score in assay [1] and in assay [2] were 0.397 (inactive) and 0.674, respectively. Further, the z-score in assay [3] is -1.72; in assay [4], -3.25 (inactive); in assay [5], -0.0887 (inactive); in assay [6], -0.429 (inactive).

With `CCOC(=O)C[C@H]1[C@H](OC(=O)Cc2ccc3c(c2)OCO3)[C@@H](NC(=O)c2ccc(-c3ccccc3)cc2)c2cc(OCCCO)ccc2N1C(=O)c1ccc2ccccc2n1`, the composite z-score is -0.458 (inactive) in assay [1] and 0.447 in assay [2]. For the same compound, the z-score in assay [3] is -2.38; in assay [4], -1.61 (inactive); in assay [5] it was 0.455 (inactive); in assay [6], 0.46 (inactive).

Turning to `COCCOC(=O)N1C(=O)[C@@]2(c3cc(C#CC4=CCCCC4)ccc31)[C@H](c1ccc(O)cc1)N1[C@H](c3ccccc3)[C@H](c3ccccc3)OC(=O)[C@H]1[C@@H]2C(N)=O`, the composite z-score was 0.181 (inactive) in assay [1] and 0.751 in assay [2]. The z-score is -0.0117 in assay [3], -1.22 (inactive) in assay [4], 0.0809 (inactive) in assay [5] and 0.185 (inactive) in assay [6].

As to `CC(C)(C)OC(=O)CC[C@]12N=C(c3ccc(OCCCO)cc3)O[C@H]1c1ccccc1N(CCS(=O)(=O)c1ccccc1)C2=O`, the composite z-score in assay [1] is 1.11 (inactive); in assay [2], 0.781. For the same compound, the z-score was -1.96 in assay [3], -2.7 (inactive) in assay [4], -0.266 (inactive) in assay [5] and -0.249 (inactive) in assay [6].

With `C=CCOC(=O)[C@H]1[C@@H]2C(=O)O[C@@H](c3ccccc3)[C@@H](c3ccccc3)N2[C@@H](c2ccc(OCCOC(=O)[C@H]3C[C@H]4C(=O)N5CCC[C@H]5C(=O)N4[C@H]3c3ccc(O)cc3)cc2)[C@]12C(=O)Nc1ccccc12`, the composite z-score in assay [1] was 0.0734 (inactive); in assay [2] it was 0.803. In addition, the z-score in assay [3] was -1.62; in assay [4] it was 1.42 (inactive); in assay [5], -0.398 (inactive); in assay [6], 0.207 (inactive).

Turning to `COc1ccc([Si](C)(C)[C@H]2[C@H](CCO)O[C@@]3(C(=O)N(Cc4ccc(N5C(=O)COc6ccccc65)cc4)c4ccccc43)[C@@H]2C)cc1`, the composite z-score in assay [1] is 0.0409 (inactive); in assay [2], 0.254. In addition, the z-score in assay [3] was -1.95; in assay [4], -0.911 (inactive); in assay [5], -0.661 (inactive); in assay [6], -1.02 (inactive).

As to `CCCCC(O)C1C=CC2C(=O)N(c3ccccc3)C(=O)C2N1Nc1ccccc1F` (configuration not stated), the composite z-score in assay [1] was 0.335 (inactive); in assay [2], 0.744. The z-score in assay [3] was 1.01; in assay [4] it was -3.4 (inactive); in assay [5], 0.772 (inactive); in assay [6] it was -0.0522 (inactive).

As to `O=C1O[C@H](c2ccccc2)[C@H](c2ccccc2)N2[C@H]1[C@@H](C(=O)O)[C@]1(C(=O)Nc3ccc(C#CCCO)cc31)[C@H]2c1ccc(O)cc1`, the composite z-score in assay [1] was 0.207 (inactive); in assay [2] it was 0.901. In addition, the z-score in assay [3] is -0.136; in assay [4], -5.42 (inactive); in assay [5], 0.11 (inactive); in assay [6], -0.002 (inactive).

With `CC1(C)[C@@H]2CC(C(O)C3C=CC4C(=O)N(c5ccccc5)C(=O)C4N3Nc3ccccc3)=C[C@H]1C2` (some centres not stated), the composite z-score was 0.386 (inactive) in assay [1] and 0.576 in assay [2]. Moreover, the z-score is -0.0796 in assay [3], -3.65 (inactive) in assay [4], -0.583 (inactive) in assay [5] and -0.715 (inactive) in assay [6].

Consider `CC(C)(C)C(=O)N[C@@H](c1ccc(Cl)cc1)[C@]1(C)C[C@H]1C1CCCCC1`, for which the composite z-score in assay [1] was 0.398 (inactive); in assay [2], 0.837. For the same compound, the z-score in assay [3] was -0.827; in assay [4] it was 2.32 (inactive); in assay [5], -1.19 (inactive); in assay [6], -0.627 (inactive).

In the case of `COc1ccc(C(=O)Nc2ccc(CN3C(=O)[C@@]4(O[C@@H](CCO)[C@H]([Si](C)(C)c5ccc(OC)cc5)[C@H]4C)c4ccccc43)cc2)cc1`, the results for the composite z-score in assay [1] and in assay [2] were 0.264 (inactive) and 0.758, respectively. The z-score was -2.74 in assay [3], -1.17 (inactive) in assay [4], -0.0822 (inactive) in assay [5] and -0.0421 (inactive) in assay [6].

As for `CCOC(=O)C[C@H]1[C@H](OC(=O)Cc2ccc3c(c2)OCO3)[C@@H](NC(=O)c2ccc3ccccc3c2)c2cc(OCCCO)ccc2N1C(=O)c1ccccc1`, the values for the composite z-score in assay [1] and in assay [2] were 0.0654 (inactive) and 0.263, respectively. For the same compound, the z-score in assay [3] is 0.168; in assay [4] it was -2.57 (inactive); in assay [5], -0.251 (inactive); in assay [6] it was -0.629 (inactive).

With `OC([C@@H]1CC(c2ccccc2)=NO1)[C@H]1CC(c2ccccc2)=NO1` (some centres not stated), the composite z-score in assay [1] was 0.267 (inactive); in assay [2], -0.444. Also, the z-score in assay [3] was 0.557; in assay [4], -0.163 (inactive); in assay [5], -0.801 (inactive); in assay [6], -1.25 (inactive).

As to `COCCCNC(=O)[C@@]1(Cc2ccccc2N=[N+]=[N-])N=C(c2ccc(OCCCO)cc2)O[C@H]1c1ccccc1N=[N+]=[N-]`, the composite z-score in assay [1] is 0.0041 (inactive); in assay [2], 0.771. Moreover, the z-score in assay [3] was -2.43; in assay [4], -2.81 (inactive); in assay [5], -0.559 (inactive); in assay [6], -0.225 (inactive).

`COC(=O)[C@@]1(Cc2ccc(F)cc2)[C@@H]2[C@@H](CC(=O)[C@H]2CC(=O)C(=O)N(C)C)CN1C(=O)c1ccccc1`: the composite z-score in assay [1] was 0.502 (inactive); in assay [2] it was 0.588. For the same compound, the z-score in assay [3] was -1.11; in assay [4] it was -3.94 (inactive); in assay [5], 0.0598 (inactive); in assay [6], 0.186 (inactive).

Turning to `COc1ccc([Si](C)(C)[C@@H]2[C@@H](CCO)O[C@]3(C(=O)N(Cc4ccc(N5C(=O)COc6ccccc65)cc4)c4ccccc43)[C@H]2C)cc1`, the composite z-score in assay [1] is 0.906 (inactive); in assay [2], 0.811. In addition, the z-score was -2.81 in assay [3], -2.08 (inactive) in assay [4], -0.591 (inactive) in assay [5] and -1.55 (inactive) in assay [6].
